High-throughput results from PubChem BioAssay.
The list is not random: actives were taken first. Their share in the collection is about 2.4%.
AmpC inh no det: AmpC beta-lactamase inhibition, detergent-free assay | actives 1.8% (n = 71,000) | AmpC nitrocefin hydrolysis, absorbance 480 nm, no detergent | P00811 | Potency, µM (top dose mostly 28.7 µM) | AID 585
Target sequence (P00811 whole entry, looked up): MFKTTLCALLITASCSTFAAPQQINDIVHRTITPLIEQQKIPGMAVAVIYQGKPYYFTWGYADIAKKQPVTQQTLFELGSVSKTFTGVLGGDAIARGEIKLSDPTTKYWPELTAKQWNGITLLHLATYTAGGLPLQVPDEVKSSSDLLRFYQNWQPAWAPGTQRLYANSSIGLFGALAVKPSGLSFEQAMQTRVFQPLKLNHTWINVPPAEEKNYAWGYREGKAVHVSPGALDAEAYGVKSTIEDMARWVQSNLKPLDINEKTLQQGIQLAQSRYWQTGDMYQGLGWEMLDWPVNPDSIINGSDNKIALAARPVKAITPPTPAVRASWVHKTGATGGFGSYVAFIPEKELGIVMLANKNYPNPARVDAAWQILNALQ
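AmpC, 20 mM phosphate pH 7.0; 15 min cpd preinc, RT; start with nitrocefin (800 uM stock); A480 kinetic read, 20 s intervals, 4 min. No-enzyme wells = negative control.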
LT uptake inh: anthrax lethal toxin internalization inhibition; AID 912; actives 0.67% (n = 70,000); Potency, µM (top dose mostly 40 µM), most hits filed as inhibitors; Cells, anthrax lethal toxin internalization, FRET ratio (460/530); further: nearly all actives have a fitted effect of over 50% in size
Prx2 Sm inh: Schistosoma mansoni Prx2 inhibition; S. mansoni Prx2 activity coupled to TGR/GSH (TGR is thioredoxin glutathione reductase), NADPH fluorescence loss, qHTS; Potency, µM; actives 0.07% (n = 65,000)
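Prx2 inhibition was measured as reduced NADPH consumption when electrons flowed from NADPH through TGR and glutathione to Prx2 and H2O2. Plates were read kinetically over 8 min; enzyme reagents were held at 4 deg C during dispensing.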
AmpC inh det: blocks E. coli AmpC beta-lactamase in presence of detergent; P00811; purified AmpC, nitrocefin hydrolysis with detergent; actives 0.09% (n = 71,000); Potency, µM (highest dose often 28.7 µM); active means well fitted curve in the direction sought with a large enough effect; inconclusive means small, poorly fitted or top-dose-only effect
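E. coli AmpC (5.3 nM) in 20 mM phosphate pH 7.0 with 0.01% Triton X-100, preincubated 15 min RT with compound; nitrocefin (2 uL of 800 uM stock) hydrolysis followed by 480 nm absorbance every 20 s over 4 min.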
Hits are given with their value; – = inactive; ? = inconclusive; · = not tested or not shown; [ ] = remark or other dose. Unless noted, the call rests on the fitted dose curve.

SMILES	AmpC inh no det	LT uptake inh	Prx2 Sm inh	AmpC inh det
Cc1nc2ccc(S(=O)(=O)NC(C(=O)NCc3ccco3)C(C)C)cc2s1 (configuration not stated)	4µM[single pt active]	–	–	–
N=C1Sc2ccccc2C2=NCCCN12	–	0.025µM	–	–
Cn1c(Cn2c(=O)sc3ccccc32)nnc1SCC(=O)Nc1ccc(F)cc1	3.98µM[single pt active]	–	–	–
O=C(O)C(O)(c1ccc(-c2ccccc2)cc1)c1ccc(-c2ccccc2)cc1	–[5.75 µM]	?	–	–[5.75 µM]
CCCn1c(C)nc2c(N3CCC(N4CCN(C)CC4)CC3)nc(C)nc21	–	–	·	–
N#C[C@@H](N=Nc1ccccc1C(=O)O)C(N)=O	–[5.75 µM]	–[8 µM]	–	–[5.75 µM]
COc1ccccc1-c1cc(C(F)(F)F)nc(S(=O)(=O)CCCC(=O)N2CCOCC2)n1	–	1.58µM	–	–
CCOc1ccc(NC(=O)CSc2nnc(Cn3c(=O)sc4ccccc43)n2C)cc1	3.98µM[single pt active]	–	–	–
O=C(COc1ccc2ccccc2c1Br)N1CCN(c2ccccn2)CC1	–	12.6µM	–	–
O=C(COC(=O)C1CCN(S(=O)(=O)c2cccs2)CC1)c1ccc2c(c1)OCCO2	–	–	–	–
CO[C@]1(NC(=O)C2SC(=C(C(N)=O)C(=O)O)S2)C(=O)N2C(C(=O)O)=C(CSc3nnnn3C)CS[C@H]21 (some centres not stated)	?	0.501µM	–	2µM
O=C(Cn1cc(C(=O)c2cccs2)c2ccccc21)NCc1ccc2c(c1)OCO2	2µM[single pt active]	?	–	–
Fc1ccccc1N1CCN(CCCNc2ccc3nncn3n2)CC1	4µM[single pt active]	–	–	–
O=C(CSc1nc2ccccc2c(=O)[nH]1)N1CCCCC1	4µM[single pt active]	–	–	–
Cc1c(-c2ccc(O)cc2)nn(-c2ccc(O)cc2)c1-c1ccc(OCCN2CCCCC2)cc1	–	16µM	–	–
CN(C)CCCN1C(=O)CSC1c1ccccc1 (configuration not stated)	3.2µM[single pt active]	–	–	–
Cc1ccc(S(=O)(=O)N2CCN(C(=O)CSc3nc4ccccc4c(=O)[nH]3)CC2)cc1	–	–	–	–
CCOc1ccc(C2C(C#N)=C(N)SC(N)=C2C#N)cc1OCC	–	–	–	–
Nc1nc2ccc(Oc3ccccc3)cc2s1	–	–	–	–
Cc1ccc(Cn2ccc(NC(=O)c3cc(CC(C)C)on3)n2)cc1	4µM[single pt active]	?	–	–
O=C(Nc1cccnc1)C(Cc1ccccc1)n1cccc1 (configuration not stated)	–	–	–	–
COC(=O)[C@@]1(Cc2ccccc2)[C@H]2c3cc(C(=O)N(C)C)n(CCF)c3C[C@H]2CN1C(=O)c1ccccc1	–	–	–	–
CCOCCCNC(=O)Cn1ncc2c(=O)oc3ccccc3c21	4µM[single pt active]	–	–	–
C[N+]1(C)CCO[C@](O)(c2ccccc2)C1	–[5.75 µM]	?	–	–[5.75 µM]
O=C=Nc1ccc(Cc2ccc(N=C=O)cc2)cc1 (tested in a mixture with another compound)	–[5.75 µM]	–[8 µM]	–	–[5.75 µM]
SMILES	AmpC inh no det	LT uptake inh	Prx2 Sm inh	AmpC inh det
Cc1ccccc1C1CC(c2ccccc2)Nc2ncnn21 (configuration not stated)	4µM[single pt active]	–	–	–
O=C(O)CNC(=O)c1ccccc1O	–[5.75 µM]	?	–	–[5.75 µM]
COc1cc(NC(=O)c2ccc(Cl)cc2)c(OC)cc1NC(=O)CN1CCOCC1	–	12.6µM	–	–
COC(=O)C/C=C\[C@@H](C)[C@@H](/C=N\O[C@@H](C)CN1CCCCc2nc(C)c(C)cc21)NS(=O)(=O)c1ccc(C)cc1	·	–[1.6 µM]	·	·
Cc1ccc2oc(=O)c3cc(C(=O)NCc4ccco4)sc3c2c1	4µM[single pt active]	?	–	–
CC(C)COC(=O)c1ccccc1C(=O)OCC(C)C	–	?	·	–
Oc1ccc(Cl)cc1Cc1cc(Cl)ccc1O	?	16µM	·	–
ClC=CCl	–	–	·	–
CC1CCCCN1CCn1cnc2c([nH]c3ccccc32)c1=O (configuration not stated)	4µM[single pt active]	–	–	–
CCCCn1nnc(NC(=O)COc2cc(C)ccc2C(C)C)n1	–	10µM	–	–
O=C(O)[C@@H]1[C@@H](C(=O)NCc2ccccn2)[C@@H]2C=C[C@@H]1O2	–[5.75 µM]	?	–	–[5.75 µM]
O=c1c2[nH]c3ccc(F)cc3c2ncn1CCN1CCN(Cc2ccccc2)CC1	3.2µM[single pt active]	–	–	–
O=C(Nc1ccc(Nc2ccccc2)cc1)c1ccc(Br)o1	–	13µM	–	–
O=C1Nc2ccccc2C(O)(C(=O)NCc2ccco2)N1c1ccc(Cl)c(Cl)c1 (configuration not stated)	–	7.94µM	–	–
